Results filed as inconclusive are left out. Active and inactive are the calls of the source. Unless noted, calls come from the whole dose curve; as a rule, active = well fitted curve in the direction sought with a large enough effect; inconclusive = small, poorly fitted or top-dose-only effect, or another doubt; inactive = no such curve, though single readings can be large; an effect the other way counts as inactive or inconclusive.
Columns and labels:
[1] = Cell Viability - SK-N-SH (AID 435; calls by dose curve; note: potency is the fitted concentration of half-maximal effect); settings: SK-N-SH neuroblastoma cell viability qHTS
Summary of the method: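 SK-N-SH human neuroblastoma cells (1500/well) were exposed to compounds in complete medium for 40 h at 37 °C, and intracellular ATP was then measured by CellTiter-Glo luminescence. AC50 was taken from Hill fits, normalized to DMSO and 100 uM tamoxifen.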

[2] = Cell Viability - N2a (AID 540); settings: N2a mouse neuroblastoma cell viability; activity change, negative = cytotoxicity: at 92.2 µM (top of the series); note: nearly all actives have a fitted effect of over 45% in size; note: potency is the fitted concentration of half-maximal effect;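 for activity change, negative = cytotoxicity: plate controls were DMSO alone for no effect and tamoxifen control for full effect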
Summary of the method: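 CellTiter-Glo ATP luminescence, read 20 min after reagent at room temperature, reported viability following 40 h compound treatment at 37 °C. N2a mouse neuroblastoma cells seeded 1500/well; Hill equation gave AC50.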

[3] = Cell Viability - H-4-II-E (AID 543); settings: H-4-II-E rat hepatoma viability; series mostly up to 92.2 µM; note: nearly all actives have a fitted effect of over 35% in size; note: potency is the fitted concentration of half-maximal effect
Summary of the method: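 CellTiter-Glo luminescence (intracellular ATP) measured after 40 h compound exposure at 37 °C in H-4-II-E rat hepatoma cells seeded at 1500/well. Values are AC50s fitted with the standard Hill equation.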

[4] = Cell Viability - Renal Proximal Tubule (AID 545); settings: renal proximal tubule cells viability, primary cells of rat origin; activity change, negative = cytotoxicity: at 91.7 µM (top of the series); note: nearly all actives have a fitted effect of over 40% in size; note: potency is the fitted concentration of half-maximal effect;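 for activity change, negative = cytotoxicity: 0% = DMSO only and -100% = 100 µM tamoxifen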
Summary of the method: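 Primary rat renal proximal tubule cells (1000/well) were treated with compounds for 40 hr at 37 °C in complete medium. Intracellular ATP was measured by CellTiter-Glo luminescence, and AC50 values came from Hill-equation fits of concentration-response data.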

[5] = Cell Viability - LYMP2-001 (AID 921); settings: LYMP2-001 lymphoblastoid cell viability; series mostly up to 92.2 µM; note: nearly all actives have a fitted effect of over 70% in size; note: potency is the fitted concentration of half-maximal effect
Summary of the method: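 Human lymphoblastoid cells (Coriell), 2500 per well, were preincubated 5 hr at 37 C, then exposed to compounds in complete medium for 24 hr at 37 C. Cellular ATP was read by CellTiter-Glo luminescence; AC50 from Hill fits of concentration-response data.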

[6] = MultiTox-Fluor Cytotoxicity Assay - LYMP1-002 - Dead Cells (AID 960); settings: LYMP1-002 lymphoblastoid cells, dead-cell protease fluorescence; series mostly up to 46.1 µM; note: nearly all actives have a fitted effect of over 60% in size; note: potency is the fitted concentration of half-maximal effect
Summary of the method: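 Dead-cell fluorescence (Ex/Em 485/520) after 16 h compound exposure at 37 C of LYMP1-002 lymphoblastoid cells in complete medium; AC50 by Hill equation, with data scaled between DMSO and 15 uM tetraoctylammonium bromide.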

[7] = Cell Viability - LYMP2-005 (AID 967); settings: LYMP2-005 lymphoblastoid cell viability; series mostly up to 92.2 µM; note: potency is the fitted concentration of half-maximal effect
Summary of the method: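 CellTiter-Glo luminescence (cellular ATP) read-out; LYMP2-005 lymphoblastoid cells, 2500/well, 5 h pre-incubation, then 24 h compound exposure at 37 C in complete medium. Tetraoctylammonium bromide positive control; AC50 by standard Hill fit.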

[8] = Cell Viability - LYMP2-009 (AID 968); settings: LYMP2-009 lymphoblastoid cell viability; series mostly up to 92.2 µM; note: nearly all actives have a fitted effect of over 55% in size; note: potency is the fitted concentration of half-maximal effect
[9] = Cell Viability - LYMP2-015 (AID 971); settings: LYMP2-015 lymphoblastoid cell viability; series mostly up to 92.2 µM; note: nearly all actives have a fitted effect of over 55% in size; note: potency is the fitted concentration of half-maximal effect
Summary of the method: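 Cytotoxicity readout: decrease in intracellular ATP (CellTiter-Glo luminescence) in 2500 LYMP2-015 lymphoblastoid cells/well after 24 h compound exposure at 37 C. Concentration-response data fitted with the standard Hill equation to give AC50.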

[10] = Cell Viability - LYMP2-017 (AID 972); settings: LYMP2-017 lymphoblastoid cell viability; series mostly up to 92.2 µM; note: nearly all actives have a fitted effect of over 55% in size; note: potency is the fitted concentration of half-maximal effect; for activity change, negative = cytotoxicity: % is set by controls: 0 for no effect and ±100 for the full control effect
Summary of the method: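 CellTiter-Glo luminescence (cellular ATP, 30 min RT) measured cytotoxicity after 24 hr compound treatment at 37 C. Cells were a human lymphoblastoid line, LYMP2-017, plated at 2500/well and incubated 5 hr first; concentration-response fitted with Hill equation for AC50.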

[11] = Cell Viability - LYMP2-006 (AID 978); settings: LYMP2-006 lymphoblastoid cell viability, qHTS; series mostly up to 92.2 µM; note: nearly all actives have a fitted effect of over 60% in size; note: potency is the fitted concentration of half-maximal effect; for activity change, negative = cytotoxicity: % is set by controls: 0 for no effect and ±100 for the full control effect
Summary of the method: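 Human lymphoblastoid cells, 2500 per well, were preincubated 5 hr at 37 C, then exposed to compounds for 24 hr at 37 C in complete medium. Viability was read as intracellular ATP by CellTiter-Glo luminescence; AC50 from Hill-equation fits of qHTS concentration-response data.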

[12] = Cell Viability - LYMP2-010 (AID 981); settings: LYMP2-010 lymphoblastoid cell viability, qHTS; series mostly up to 92.2 µM; note: nearly all actives have a fitted effect of over 55% in size; note: potency is the fitted concentration of half-maximal effect
Summary of the method: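 CellTiter-Glo ATP luminescence measured cytotoxicity after 24 h compound exposure at 37 C. LYMP2-010 cells were seeded at 2500/well, with tetraoctylammonium bromide as control; concentration-response curves gave AC50 values by the Hill equation.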

[13] = qHTS assay for small molecule agonists of retinoid X receptor alpha signaling (AID 588544); settings: HEK293T RXRa-UAS-bla, beta-lactamase reporter, 18 h; 530 nm emission
[14] = biological target: Thyroid hormone receptor beta (Homo sapiens) (UniProt P10828); test: qHTS assay for small molecule agonists of thyroid hormone receptor beta signaling (AID 588545; calls by dose curve; note: potency is the fitted concentration of half-maximal effect); settings: TR-UAS-bla GripTite HEK 293, beta-lactamase ratio, agonist mode, 18 h; series mostly up to 76.7 µM
Summary of the method: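 Agonist activity was read as beta-lactamase CCF4 fluorescence (405 ex, 460/530 em), scaled between DMSO (0%) and 10 nM T3 (100%), then Hill-fitted for EC50 and efficacy. HEK 293 TR-UAS-bla cells in 2% charcoal/dextran FBS medium were exposed 18 h at 37 C.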

[15] = biological target: Thyroid hormone receptor beta (Homo sapiens) (UniProt P10828); test: qHTS assay for small molecule antagonists of thyroid hormone receptor beta signaling (AID 588547; active = well fitted inhibition curve with a large enough effect in the signal ratio, with a control signal flat, not every such curve was filed as active; the % refers to the signal ratio;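 note: cells stimulated with 0.4 nM T3 agonist during compound exposure; % is set by controls: 0 for no effect and ±100 for the full control effect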); settings: TR-UAS-bla HEK293, beta-lactamase ratio, antagonist mode, 18 h
Summary of the method: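 TR-UAS-bla GripTite HEK293 cells in 2% charcoal/dextran FBS medium; compounds 0.59 nM to 92 uM with T3 at 0.4nM final, 18 h at 37 C. Beta-lactamase read by CCF4 fluorescence (460/530 nm); Hill fits gave IC50 and efficacy.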

[16] = qHTS assay for small molecule disruptors of the mitochondrial membrane potential - 1 hr assay (AID 651754; calls by dose curve; note: nearly all actives have a fitted effect of over 35% in size; note: potency is the fitted concentration of half-maximal effect); settings: series mostly up to 92.2 µM
Summary of the method: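 Mitochondrial potential in living HepG2 cells after 1 hr compound treatment at 37C was read with Mito-MPS dye added for a further 30 min. Red aggregate and green monomer fluorescence were measured; loss of potential leaves dye as cytoplasmic monomers.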

[17] = qHTS assay for small molecule disruptors of the mitochondrial membrane potential - 5 hr assay (AID 651755; calls by dose curve; note: nearly all actives have a fitted effect of over 40% in size; note: potency is the fitted concentration of half-maximal effect); settings: JC-1-type ratio dye; series mostly up to 92.2 µM
Summary of the method: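 Read-out: ratiometric Mito-MPS fluorescence, green monomer (ex 490/em 535) vs red mitochondrial aggregate (ex 540/em 590). HepG2 cells treated 5 hr at 37C before 30 min dye loading.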

[18] = qHTS assay for small molecule agonists of the antioxidant response element (ARE) signaling pathway measured by Nrf2-dependant transcriptional activity (AID 720636; active = well fitted curve in the direction sought with a large enough effect in the repeat runs; an effect the other way counts as inactive or inconclusive; note: % of control where 0% means no effect); settings: ARE-luc HepG2, Nrf2 luciferase reporter, 16 h; series mostly up to 92.4 µM
Summary of the method: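 Quantitative HTS format in HepG2 cells stably expressing an ARE-luciferase reporter; 16 hr compound treatment at 37 C, luciferase signal detected with ONE-Glo.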

[19] = biological target: Nuclear receptor subfamily 1 group I member 2 (Rattus norvegicus) (UniProt Q9R1A7); test: qHTS assay for small molecule activators of the rat pregnane X receptor (rPXR) signaling pathway (AID 651751; call rule not given here; note: 0% is about no effect); settings: rPXR reporter cells, luciferase (One-Glo), 24 h
[20] = MultiTox-Fluor Cytotoxicity Assay - LYMP1-001 - Live Cells (AID 947); settings: LYMP1-001 lymphoblastoid cells, live-cell protease fluorescence viability; series mostly up to 92.2 µM;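 note: 0% = DMSO only and full inhibition = tetraoctylammonium bromide control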

Sequence of Thyroid hormone receptor beta (Homo sapiens) (P10828 whole entry, looked up): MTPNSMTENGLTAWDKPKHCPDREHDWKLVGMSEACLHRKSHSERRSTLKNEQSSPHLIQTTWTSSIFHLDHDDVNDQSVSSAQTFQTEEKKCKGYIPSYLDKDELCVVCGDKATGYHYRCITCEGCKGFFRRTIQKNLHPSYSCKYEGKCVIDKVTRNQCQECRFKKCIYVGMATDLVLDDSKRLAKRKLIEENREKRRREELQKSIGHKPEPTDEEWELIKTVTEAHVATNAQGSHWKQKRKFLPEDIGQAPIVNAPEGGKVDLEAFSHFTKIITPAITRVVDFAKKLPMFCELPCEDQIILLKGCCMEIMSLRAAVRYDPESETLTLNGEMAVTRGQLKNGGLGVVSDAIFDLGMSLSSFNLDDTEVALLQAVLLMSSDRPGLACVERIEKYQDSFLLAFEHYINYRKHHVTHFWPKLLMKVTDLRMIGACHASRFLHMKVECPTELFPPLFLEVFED
Sequence of Nuclear receptor subfamily 1 group I member 2 (Rattus norvegicus) (Q9R1A7 whole entry, looked up): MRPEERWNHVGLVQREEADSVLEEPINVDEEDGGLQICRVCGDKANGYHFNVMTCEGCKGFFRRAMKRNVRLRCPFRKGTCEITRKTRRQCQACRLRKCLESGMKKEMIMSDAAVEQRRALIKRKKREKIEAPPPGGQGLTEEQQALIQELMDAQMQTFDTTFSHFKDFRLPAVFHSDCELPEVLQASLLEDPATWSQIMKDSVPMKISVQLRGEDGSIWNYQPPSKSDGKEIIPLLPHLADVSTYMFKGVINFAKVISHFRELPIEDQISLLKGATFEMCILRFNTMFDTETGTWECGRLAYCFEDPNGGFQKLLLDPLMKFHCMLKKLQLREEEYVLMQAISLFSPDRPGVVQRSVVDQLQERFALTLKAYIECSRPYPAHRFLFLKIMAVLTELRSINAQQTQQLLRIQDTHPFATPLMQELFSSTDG

NC(=O)c1ccc([N+](=O)[O-])cc1
inactive: Potency [1] > 92 µM | activity change, negative = cytotoxicity [2] 4.68% | Potency [3] | Potency [4] | Potency [5] | Potency [6] | Potency [7] | Potency [8] | Potency [9] | Potency [10] | Potency [11] | Potency [12] | Potency [14] | activity change % (negative = inhibition) [15] -17.4% | Potency [16] | Potency [17] | Potency [18] | max response [19] -2.18%
-9.87%: max response [13]

CCN(CC)c1ccc2c(C)cc(=O)oc2c1
inactive: Potency [1] > 92 µM | activity change, negative = cytotoxicity [2] -15.7% | Potency [5] | Potency [20] | Potency [7] | Potency [8] | Potency [9] | Potency [10] | Potency [11] | Potency [12] | Potency [18]
active: Potency [14] 22.4 µM

CCCCCCCC/C=C\CCCCCCCC(=O)N(CCO)CCO
inactive: Potency [5] | Potency [20] | Potency [7] | Potency [8] | Potency [9] | Potency [10] | Potency [11] | Potency [12] | Potency [16] | Potency [17] | Potency [18] | max response [19] 3.59%
13.2%: max response [13]
active: activity change, negative = cytotoxicity [2] -111% | Potency [3] 39.8 µM | Potency [6] 31.6 µM

Cc1c2ccccc2c(C)c2c1ccc1ccccc12
inactive: activity change, negative = cytotoxicity [2] -25% | Potency [3] | Potency [20] | Potency [7] | Potency [8] | Potency [11] | Potency [18]
active: Potency [6] 25.1 µM | Potency [16] 37.6 µM | Potency [17] 33.5 µM

CC1=C(/C=C/C(C)=C/C=C/C(C)=C/C=O)C(C)(C)CCC1
inactive: Potency [14] | Potency [16] | Potency [17]
active: Potency [1] 42.3 µM | Potency [2] 31.6 µM | Potency [3] 25.1 µM | Potency [4] 15.8 µM | Potency [5] 39.8 µM | Potency [6] 31.6 µM | Potency [7] 39.8 µM | Potency [8] 39.8 µM | Potency [9] 39.8 µM | Potency [10] 39.8 µM | Potency [11] 63.1 µM | Potency [12] 31.6 µM

c1ccc(SCCSc2ccccc2)cc1
-9.01%: max response [13]
inactive: Potency [1] > 92 µM | activity change, negative = cytotoxicity [2] 8.64% | Potency [3] | Potency [4] | Potency [5] | Potency [20] | Potency [6] | Potency [7] | Potency [8] | Potency [9] | Potency [10] | Potency [11] | Potency [12] | Potency [14] | activity change % (negative = inhibition) [15] 8.32% | Potency [17]

CC(/C=C/C=C(C)/C=C/C(=O)O)=C\C=C\C=C(C)\C=C\C=C(C)\C=C\C(=O)O
4.44%: max response [13]
inactive: Potency [1] > 92 µM | activity change, negative = cytotoxicity [2] -5.79% | Potency [3] | Potency [5] | Potency [6] | Potency [8] | Potency [9] | Potency [10] | Potency [11] | Potency [12] | activity change % (negative = inhibition) [15] -2.15% | Potency [16] | Potency [17] | max response [19] 10.8%

— PubChem BioAssay (NCATS)
